# PubChem BioAssay (NCATS)
# Records with an inconclusive call do not appear. Unmarked numbers belong to inactive results. Active and inactive are the calls of the source. Calls follow the shape of the dose curve; as a rule, active = well fitted curve in the direction sought with a large enough effect; inconclusive = small, poorly fitted or top-dose-only effect, or another doubt; inactive = no such curve, though single readings can be large; an effect the other way counts as inactive or inconclusive.
# Molecular target: Rap guanine nucleotide exchange factor 3 (Homo sapiens) (UniProt O95398)
# Sequence (O95398 whole entry, looked up): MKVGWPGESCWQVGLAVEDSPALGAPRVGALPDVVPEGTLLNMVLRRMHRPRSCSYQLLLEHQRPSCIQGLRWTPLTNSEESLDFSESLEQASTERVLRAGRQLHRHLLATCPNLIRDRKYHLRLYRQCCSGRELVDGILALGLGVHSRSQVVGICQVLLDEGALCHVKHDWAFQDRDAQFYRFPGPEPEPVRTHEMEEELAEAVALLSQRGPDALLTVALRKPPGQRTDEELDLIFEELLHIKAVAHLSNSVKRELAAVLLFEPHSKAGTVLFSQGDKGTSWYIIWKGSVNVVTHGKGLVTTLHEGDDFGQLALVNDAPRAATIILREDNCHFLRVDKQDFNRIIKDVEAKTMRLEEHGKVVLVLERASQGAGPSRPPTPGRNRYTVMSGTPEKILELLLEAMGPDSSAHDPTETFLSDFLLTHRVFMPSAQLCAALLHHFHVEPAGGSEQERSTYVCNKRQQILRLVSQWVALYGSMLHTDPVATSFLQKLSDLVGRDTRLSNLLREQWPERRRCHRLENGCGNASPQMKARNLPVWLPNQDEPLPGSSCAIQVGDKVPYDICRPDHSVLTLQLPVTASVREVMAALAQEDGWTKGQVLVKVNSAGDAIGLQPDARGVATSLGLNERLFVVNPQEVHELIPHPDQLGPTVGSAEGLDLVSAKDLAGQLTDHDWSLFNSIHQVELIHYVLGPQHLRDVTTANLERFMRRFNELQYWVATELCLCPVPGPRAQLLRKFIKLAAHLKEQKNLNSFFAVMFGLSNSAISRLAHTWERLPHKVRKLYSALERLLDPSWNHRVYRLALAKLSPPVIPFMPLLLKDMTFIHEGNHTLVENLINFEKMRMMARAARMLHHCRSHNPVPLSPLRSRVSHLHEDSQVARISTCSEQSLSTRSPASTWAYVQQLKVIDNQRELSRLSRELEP
# Assay: Counterscreen qHTS for antagonist of cAMP-regulated guanine nucleotide exchange factor 3 (EPAC1) (AID 1645888);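 also: fluorescence loss as bound BODIPY-GDP is released from Rap1B; % of control where 0% means no effect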
# Conditions: Rap1B-BODIPY-GDP nucleotide exchange, fluorescence; series mostly up to 154 µM; activity change, negative = inhibition: at the top concentration
# Method in brief: (§1)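 Rap1B-BODIPY-GDP 250 nM + GDP 50 uM; cpds 7-pt, final 9.74 nM–152 uM (activator mode) or from 7.32 nM upwards (inhibitor mode); RT; FI 480/540 nm at 5 and 30 min, then ± cAMP, reread.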
row,SMILES,"activity change, negative = inhibition"
1,Cc1ccc(Nc2c([N+](=O)[O-])c(=O)oc3ccccc23)cc1C,9.59%
2,O=C1c2ccccc2C(c2nnnn2Cc2ccccc2)N1CCc1c[nH]c2ccccc12 (stereo not given),-5.32%
3,CN(CC(=O)Nc1ccccc1Cl)C(=O)c1ccc(Cl)c(S(=O)(=O)N2CCCCCC2)c1,-16.7%
4,Cc1cccc(NC(=S)N2CCN(S(=O)(=O)c3cccc(F)c3)CC2)c1,4.55%
5,CCc1ccc(S(=O)(=O)Nc2cc(SCC(=O)O)c(O)c3ccccc23)cc1,8.49%
6,Cc1ccc(O)c(CNc2ccc(S(=O)(=O)Nc3nccs3)cc2)c1,1.37% [at 30.8 µM]
7,C=C1SC(Nc2c(C)cccc2C)=NC12CCCCC2,-15.2%
8,COc1cccc(C(=O)Oc2ccc(/C=N/Nc3ccc(C(=O)O)cc3)cc2OC)c1,8.1%
9,CCC(=C(c1ccc(OC)cc1)c1ccc(OC)cc1)c1cn(CC(O)CN(CCO)CCO)c2ccccc12 (stereo not given),13.8%
10,COc1cnc(N(C)C)nc1Sc1cccc(Cl)c1,-24.7% [at 30.8 µM]
11,CCOc1cc(/C=N/O)cc(Br)c1OCc1ccc(Cl)cc1,-28.3%
12,CCCCn1c(=O)[nH]c(=O)c2c1nc(-c1ccccc1F)n2Cc1ccccc1OC,-32.6%
13,CCOC(=O)C1C(=O)C=C(c2ccc(C)cc2)CC1c1ccccc1 (stereo not given),-1.31% [at 30.8 µM]
14,CCOc1cc(C)c(-c2onc(C(F)(F)F)c2-c2csc(C)n2)c(O)c1,-20.4%
15,CCOC(=O)C1=C(N)Oc2ccc3ccccc3c2C1c1ccc(O)cc1 (stereo not given),22.9%
16,O=C(O)c1ccc(COc2ccccc2/C=C2\NC(=O)N(Cc3ccc(F)cc3)C2=O)cc1,-19.6%
17,O=C(O)c1ccc(COc2ccc3ccccc3c2/C=C2/NC(=O)N(Cc3ccc(F)cc3)C2=O)cc1,2.84%
18,CC1(c2ccccc2)CC(C)(C)N2C(=O)C(=O)c3cccc1c32 (stereo not given),-4.27% [at 30.8 µM]
19,Cc1cccc(OC(=O)Nc2ccc(C(=O)O)c(O)c2)c1,-25.7% [at 30.8 µM]
20,COc1ccc(-c2nc(CCNS(=O)(=O)c3ccc4c(c3)OCCO4)cs2)cc1,-22.1%

row,SMILES,"activity change, negative = inhibition"
1,O=C(CSc1n[nH]c(=O)[nH]c1=O)Nc1ccc2c(c1)C(=O)c1ccccc1C2=O,-24.9%
2,CCCCCOC(=O)C1=C(C)Nc2nnnn2C1c1ccccc1Cl (stereo not given),-14.1% [at 30.8 µM]
3,Cc1ccc(C)c(Cn2nc(-c3ccccc3)ccc2=O)c1,14.9% [at 30.8 µM]
4,Cn1c(N)c(C(=O)COC(=O)Cc2ccc(Cl)c(Cl)c2)c(=O)n(C)c1=O,-22.2%
5,O=C(N/N=C/c1ccoc1)c1cc(O)cc(O)c1,13.5%
6,O=C(Nc1ccncc1)c1cc2ccccc2cc1O,12.1%
7,COc1ccccc1N1C(=O)C2C(C(=O)c3ccccc3)=NN(c3ccc(Br)cc3)C2C1=O (stereo not given),91.3%
8,CC(C)CCNC(=O)c1cnn2c(C(F)(F)F)cc(-c3ccco3)nc12,-20.6%
9,O=S(=O)(Nc1ccccc1-c1ccccc1)c1ccccc1,-1.07%
10,Cc1ccc(C(=O)NNC(=O)c2ccccc2O)cc1S(=O)(=O)N1CCCCC1,2.72%
11,CCCN(CCC)Cc1cc(=O)oc2cc(OC)ccc12,-11%
12,N=C1S/C(=C\c2ccco2)C(=O)N1c1ccc2c(c1)OCO2,-0.442%
13,CCN(CC)S(=O)(=O)c1ccc2[nH]c(=O)cc(C(=O)Nc3ccc(C)c(S(=O)(=O)N(CC)CC)c3)c2c1,-20.8%
14,COC1OC(c2ccccc2)=C(c2cnc(N)nc2)c2ccc(F)cc21 (stereo not given),-3.58% [at 30.8 µM]
15,O=C(NCCc1ccccc1)c1cccc(NC(=O)c2ccccc2)c1,21.1%
16,CN(CC(=O)Nc1ccc(F)cc1)C(=O)COc1ccc(C(=O)c2ccccc2)cc1,-15.1%
17,COc1cccc(/C=C2/NC(=O)N(CC(=O)Nc3ccc(C)cc3)C2=O)c1OCc1cccc(C(=O)O)c1,5.77%
18,COc1ccc(/C=N/NC(=O)c2ccccc2O)cc1Cn1nnc2ccccc21,3.83%
19,CCc1nc2c(OCc3ccc(C(=O)OC)cc3)cccn2c1N(C)C(=O)c1ccc(OC)cc1,5.67% [at 30.8 µM]
20,O=C(CC1C[C@H](C(=O)N2CCCCC2)[C@@]2(CCc3ccccc3)c3[nH]c4ccccc4c3CCN2C1=O)NCCCn1ccnc1 (stereo not given in full),-22.4%

# Molecular target: Rap guanine nucleotide exchange factor 3 (Homo sapiens) (UniProt O95398)
# Assay: Counterscreen qHTS for agonist of cAMP-regulated guanine nucleotide exchange factor 3 (EPAC1) (AID 1645889); also: nearly all actives have a fitted effect of over 40% in size; also: potency is read from the fitted curve at half-maximal effect; as to activation: % of control where 0% means no effect
# Conditions: EPAC1 Rap1B-BODIPY-GDP exchange, fluorescence; series mostly up to 154 µM; activation: at the top concentration
# Method in brief: as §1
SMILES,activation,Potency
Cc1ccc(Nc2c([N+](=O)[O-])c(=O)oc3ccccc23)cc1C,-13.8%,
O=C1c2ccccc2C(c2nnnn2Cc2ccccc2)N1CCc1c[nH]c2ccccc12 (stereo not given),-8.31%,
CN(CC(=O)Nc1ccccc1Cl)C(=O)c1ccc(Cl)c(S(=O)(=O)N2CCCCCC2)c1,14%,
Cc1cccc(NC(=S)N2CCN(S(=O)(=O)c3cccc(F)c3)CC2)c1,0.125%,
CCc1ccc(S(=O)(=O)Nc2cc(SCC(=O)O)c(O)c3ccccc23)cc1,,14.1 µM (active)
Cc1ccc(O)c(CNc2ccc(S(=O)(=O)Nc3nccs3)cc2)c1,19.2% [at 30.8 µM],
C=C1SC(Nc2c(C)cccc2C)=NC12CCCCC2,9.42%,
COc1cccc(C(=O)Oc2ccc(/C=N/Nc3ccc(C(=O)O)cc3)cc2OC)c1,-4.51%,
CCC(=C(c1ccc(OC)cc1)c1ccc(OC)cc1)c1cn(CC(O)CN(CCO)CCO)c2ccccc12 (stereo not given),20.9%,
COc1cnc(N(C)C)nc1Sc1cccc(Cl)c1,-4.79% [at 30.8 µM],
CCOc1cc(/C=N/O)cc(Br)c1OCc1ccc(Cl)cc1,-16.8%,
CCCCn1c(=O)[nH]c(=O)c2c1nc(-c1ccccc1F)n2Cc1ccccc1OC,-2.06%,
CCOC(=O)C1C(=O)C=C(c2ccc(C)cc2)CC1c1ccccc1 (stereo not given),8.22% [at 30.8 µM],
CCOc1cc(C)c(-c2onc(C(F)(F)F)c2-c2csc(C)n2)c(O)c1,-4.99%,
CCOC(=O)C1=C(N)Oc2ccc3ccccc3c2C1c1ccc(O)cc1 (stereo not given),26.4%,
O=C(O)c1ccc(COc2ccccc2/C=C2\NC(=O)N(Cc3ccc(F)cc3)C2=O)cc1,19.1%,
O=C(O)c1ccc(COc2ccc3ccccc3c2/C=C2/NC(=O)N(Cc3ccc(F)cc3)C2=O)cc1,-4.55%,
CC1(c2ccccc2)CC(C)(C)N2C(=O)C(=O)c3cccc1c32 (stereo not given),21.7% [at 30.8 µM],
Cc1cccc(OC(=O)Nc2ccc(C(=O)O)c(O)c2)c1,-3.96% [at 30.8 µM],
COc1ccc(-c2nc(CCNS(=O)(=O)c3ccc4c(c3)OCCO4)cs2)cc1,7.47%,

SMILES,activation,Potency
O=C(CSc1n[nH]c(=O)[nH]c1=O)Nc1ccc2c(c1)C(=O)c1ccccc1C2=O,4.32%,
CCCCCOC(=O)C1=C(C)Nc2nnnn2C1c1ccccc1Cl (stereo not given),21.2% [at 30.8 µM],
Cc1ccc(C)c(Cn2nc(-c3ccccc3)ccc2=O)c1,3.62% [at 30.8 µM],
Cn1c(N)c(C(=O)COC(=O)Cc2ccc(Cl)c(Cl)c2)c(=O)n(C)c1=O,-7.76%,
O=C(N/N=C/c1ccoc1)c1cc(O)cc(O)c1,11.5%,
O=C(Nc1ccncc1)c1cc2ccccc2cc1O,16.2%,
COc1ccccc1N1C(=O)C2C(C(=O)c3ccccc3)=NN(c3ccc(Br)cc3)C2C1=O (stereo not given),-1.74%,
CC(C)CCNC(=O)c1cnn2c(C(F)(F)F)cc(-c3ccco3)nc12,2.64%,
O=S(=O)(Nc1ccccc1-c1ccccc1)c1ccccc1,8.78%,
Cc1ccc(C(=O)NNC(=O)c2ccccc2O)cc1S(=O)(=O)N1CCCCC1,12.4%,
CCCN(CCC)Cc1cc(=O)oc2cc(OC)ccc12,-9.92%,
N=C1S/C(=C\c2ccco2)C(=O)N1c1ccc2c(c1)OCO2,9.04%,
CCN(CC)S(=O)(=O)c1ccc2[nH]c(=O)cc(C(=O)Nc3ccc(C)c(S(=O)(=O)N(CC)CC)c3)c2c1,-22.4%,
COC1OC(c2ccccc2)=C(c2cnc(N)nc2)c2ccc(F)cc21 (stereo not given),11.3% [at 30.8 µM],
O=C(NCCc1ccccc1)c1cccc(NC(=O)c2ccccc2)c1,28.8%,
CN(CC(=O)Nc1ccc(F)cc1)C(=O)COc1ccc(C(=O)c2ccccc2)cc1,17.7%,
COc1cccc(/C=C2/NC(=O)N(CC(=O)Nc3ccc(C)cc3)C2=O)c1OCc1cccc(C(=O)O)c1,16.8%,
COc1ccc(/C=N/NC(=O)c2ccccc2O)cc1Cn1nnc2ccccc21,5.52%,
CCc1nc2c(OCc3ccc(C(=O)OC)cc3)cccn2c1N(C)C(=O)c1ccc(OC)cc1,20% [at 30.8 µM],
O=C(CC1C[C@H](C(=O)N2CCCCC2)[C@@]2(CCc3ccccc3)c3[nH]c4ccccc4c3CCN2C1=O)NCCCn1ccnc1 (stereo not given in full),16.2%,
